Bioassay records as filed in PubChem BioAssay.
Compounds with a hit are over-represented: about 21% of the library has one in this group of screens.
Shiga inhibitor – blocks Shiga toxin action in Vero cells | inhibition, % at 38.7 µM | Vero cells, Shiga toxin protein synthesis inhibition reporter | AID 2315 | 9.2% of 290,000 active; in the data active means inhibition mostly above about 28%, no sharp cut-off; inactive means mostly below about 43%; further: 0% is about no effect
SARS PLpro yeast – inhibitors of SARS-CoV papain-like protease in yeast; S. cerevisiae expressing SARS-CoV PLpro, growth rescue; Potency, µM (titrated, usually from 32.9 µM), for the others: at the top dose activity, positive = growth rescue, usual class: activators; 0.19% of 330,000 active; AID 485353; calls by dose curve; further: potency means the concentration at half of the fitted maximal effect; 0% is about no effect; nearly all actives have a fitted effect of over 55% in size
Pf growth 48h – P. falciparum growth inhibition at 48 hours (one generation); P. falciparum luciferase growth in erythrocytes, 48 h; Potency, µM (titrated, usually from 28.7 µM), without a hit: top-dose activity change, negative = inhibition, usual class: inhibitors; 5.9% of 310,000 active; AID 504832; further: potency means the concentration at half of the fitted maximal effect; on the % scale 0 is the no-effect control and ±100 the full control effect
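Growth was read as firefly luciferase luminescence after a 48 h, 37 C, 5% CO2 exposure of compounds to reporter-bearing P. falciparum cultures (0.1% parasitemia, 2% hematocrit final) in Albumax-supplemented RPMI 1640.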
Pf growth 96h – inhibits malaria parasite growth, 96 h; Potency, µM (highest dose often 28.7 µM), for the others: at the highest dose activity change, negative = inhibition, most hits filed as inhibitors; P. falciparum luciferase reporter growth, 96 h; 6.9% of 320,000 active; further: potency means the concentration at half of the fitted maximal effect; on the % scale 0 is the no-effect control and ±100 the full control effect
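Luminescence readout: decreased luciferase signal marks inhibited growth of reporter-expressing P. falciparum in infected red cells (2% hematocrit, 0.05% parasitemia final), exposed to compound two generations (96 h, 37 C, 5% CO2).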
NS1 inh – influenza NS1 inhibition | Potency, µM (highest dose often 46.1 µM), inactives show top-dose activity, positive = more growth | 0.4% of 270,000 active | AID 2326; calls by dose curve; further: potency means the concentration at half of the fitted maximal effect; actives are rising curves; nearly all actives have a fitted effect of over 50% in size
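Growth recovery, yeast-based: influenza A NS1 expressed in S. cerevisiae causes slow growth, and suppressors are detected by OD600. The parent strain without NS1 is used as positive control.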
CHX counter – counter-screen hit for Shiga toxin inhibitors, cycloheximide. cell reporter, cycloheximide protein synthesis inhibition counterscreen. max response, %. AID 2314. 12% of 300,000 active; in the data active means max response mostly above about 13%, no sharp cut-off; inactive means mostly below about 14%; further: read at 38.3 µM for the half of the compounds with a filed dose; 0% is about no effect
Starred values were filed as active, the others as inactive; ? = inconclusive; . = no result shown; [ ] = remark or other dose. Unless noted, the call rests on the fitted dose curve; in most records, active means well fitted inhibition curve with a large enough effect; inconclusive means small, poorly fitted or top-dose-only effect, or another doubt; inactive means no such curve, though single readings can be large or run the other way.

SMILES | Shiga inhibitor | SARS PLpro yeast | Pf growth 48h | Pf growth 96h | NS1 inh | CHX counter
C=C1[C@@H]2C[C@]3(C(CC2=O)[C@]24C5C[C@H]3[C@H]2N(CC)C[C@]5(C)CC[C@@H]4O)[C@@H]1O (stereo partly specified) | -2.7 | . | . | . | . | -2.0
O=C(Nc1ccc(S(=O)(=O)N2CCCCC2)cc1)c1ccc(CN2CCc3ccccc3C2)cc1 | -6.9 | -2.7% | ? | 7.38µM* | 10.8% | 2.1
COc1ccc(CCNC(=O)c2cccc(NC(=O)CC3SC(N4CCCCC4)=NC3=O)c2)cc1OC (stereo unspecified) | -5.5 | ? | 11.7µM* | ? | 3.4% | -1.2
CCOc1ccccc1NC(=O)N1CCCC(c2nc(-c3ccc(C)o3)no2)C1 (stereo unspecified) | -9.0 | 0.3% | 20.7% | 17.6% | -1.7% | -2.1
Clc1ccc(N/N=C/c2ccncc2)cc1Cl | 60.2* | -85.8% | 2.33µM* | 1.17µM* | -32.2% | 37.9*
CCOC(=O)C1CCCN(c2ncnc3c2cnn3-c2cccc(C)c2)C1 (stereo unspecified) | 118.3* | -7.7% | 151.9% | ? | -78.1% | 40.9*
O=C1CC2(CCN(C(=O)c3ccc(Br)cc3)CC2)Oc2ccccc21 | . | -0.6% | ? | ? | . | .
Cc1cccc2c(C(=O)N3CCN(c4ccccn4)CC3)cc(-c3cccc(Br)c3)nc12 | -7.8 | -10.5% | ? | ? | -34.4% | -0.3
COc1ccc(CCC(C)NC(=O)CCc2ccccc2)c(OC)c1 (stereo unspecified) | -9.7 | -0.7% | 9.28µM* | ? | -46.0% | -4.4
COc1cc(/C=C/c2nc3ccccc3c(=O)n2-c2ccccc2O)ccc1O | -6.0 | -0.5% | 9.28µM* | 9.28µM* | -7.0% | -2.3
COc1cccc(CCNC(=O)c2cc(COc3c(F)cccc3F)on2)c1 | -2.5 | -8.4% | -24.4% | ? | -50.2% | 16.2*
COc1ccc2[nH]c3c(N4CCN(Cc5ccc6c(c5)OCO6)CC4)ncnc3c2c1 | -34.3 | -0.4% | 4.15µM* | 5.86µM* | -45.4% | -7.6
O=C(CCSCCC(=O)Nc1ccccc1F)Nc1ccccc1F | 11.9 | 3.3% | 11.9% | 9.6% | -7.0% | -3.6
O=C1c2oc3ccc(F)cc3c(=O)c2C(c2ccccc2)N1CC1CCCO1 (stereo unspecified) | -3.9 | 9.5% | 25.2% | 4.7% | -20.3% | 1.3
O=C(O)CNC(=S)NCc1ccccc1 | -3.5 | 1.1% | 13.1µM* | 20.4% | 14.1% | -2.1
S=C(NCC1CC1)N/N=C/c1ccccc1Cl | 25.7* | -0.3% | ? | ? | -5.2% | 2.7
COC(=O)c1sccc1Oc1c(Cl)cccc1[N+](=O)[O-] | -10.4 | -2.1% | 321.6% | 3.3% | . | -6.9
CC(C)CCCC(C)NC(=O)c1cc(S(=O)(=O)N2CCCCC2)ccc1N1CCOCC1 (stereo unspecified) | . | -4.7% | ? | 9.28µM* | . | .
COc1ccccc1OCC(=O)NCC1CCCN(C(=O)c2ccccc2SC)C1 (stereo unspecified) | 11.2 | 3.0% | -19.3% | 1.9% | -14.2% | -2.0
CSc1ncccc1C(=O)Nc1ccc2c(c1)OCCO2 | . | -9.0% | . | . | . | .
Cc1ccc2c(c1)cc1c(=O)[nH]ncn12 | 87.8* | 2.2% | 52.5% | 53.3% | -10.8% | 8.3
CC1=CC(C)(C)Nc2ccc(OS(=O)(=O)c3ccc(C)cc3)cc21 | 40.2* | -2.8% | ? | ? | 12.7% | 31.0
Cc1ccccc1OCCNC(=S)Nc1ccccc1 | 15.4 | 6.2% | ? | ? | -4.8% | 10.3
CCOC(=O)C1CCN(C(=O)COC(=O)c2cccc(F)c2)CC1 | 72.2* | 0.3% | ? | 9.1% | . | 21.9*
CCOC(=O)[C@H]1[C@H]2COc3ccc(Cl)cc3[C@@H]2N2C(=O)c3cc(F)c(F)cc3NC(=O)[C@@]12C | . | 0.5% | ? | ? | . | .
COc1cccc(N(C(=O)c2ccco2)C(C(=O)NC2CCCC2)c2cccnc2)c1 (stereo unspecified) | 12.8 | 5.5% | ? | -11.6% | -0.6% | 1.9
Cc1ccc(CNC(=O)Nc2cccs2)cc1 | 51.2* | 4.0% | 125.8% | 11.2% | -3.1% | 50.1*
CC(C)(C)c1ccc(C(=O)N2CCN(CCNC(=O)C(=O)NCc3ccccc3)CC2)cc1 | 11.6 | -12.1% | ? | ? | -29.6% | 5.7
CSCCC(NC(=O)c1ccccc1Cl)C(=O)Nc1ccc(C)c(S(=O)(=O)N2CCOCC2)c1 (stereo unspecified) | . | 5.9% | 9.28µM* | ? | . | .
Nc1ccc(OCc2ccco2)cc1 | 39.7 | 4.2% | 16.4% | 43.9% | . | 16.2
